Results reported in PubChem BioAssay.
Activity calls are given as the source filed them. Unless noted, no rule for the calls is given here.

Experiments:
[1] = compounds binding Alexa647 anti-His antibody – biochemical, small-molecule microarray, 635 nm fluorescence, artefact control for SMM control protein annotation, primary screen (AID 1128); settings: higher = more signal;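 also: score merges feature fluorescence with signal-to-noise for each printed compound spot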
[2] = tested on: Human papillomavirus type 1a E7 protein (residues 1-88); experiment: HPV1a E7 small-molecule binders, primary screen, biochemical, small-molecule microarray, residues 1-88, 635 nm (AID 1129); settings: small-molecule microarray binding, fluorescence 635 nm; higher = more signal
[3] = biological target: Focal adhesion kinase 1 (Homo sapiens) (UniProt Q05397); experiment: PTK2 protein binding on printed compound slides – biochemical, small-molecule microarray, 635/667 nm fluorescence, BSA, DTT, primary screen (AID 1130); settings: 635 nm fluorescence, higher = more signal;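 also: composite of spot emission at 667 nm and signal to noise over triplicate slides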
Chain of Focal adhesion kinase 1 (Homo sapiens) (Q05397 whole entry, looked up): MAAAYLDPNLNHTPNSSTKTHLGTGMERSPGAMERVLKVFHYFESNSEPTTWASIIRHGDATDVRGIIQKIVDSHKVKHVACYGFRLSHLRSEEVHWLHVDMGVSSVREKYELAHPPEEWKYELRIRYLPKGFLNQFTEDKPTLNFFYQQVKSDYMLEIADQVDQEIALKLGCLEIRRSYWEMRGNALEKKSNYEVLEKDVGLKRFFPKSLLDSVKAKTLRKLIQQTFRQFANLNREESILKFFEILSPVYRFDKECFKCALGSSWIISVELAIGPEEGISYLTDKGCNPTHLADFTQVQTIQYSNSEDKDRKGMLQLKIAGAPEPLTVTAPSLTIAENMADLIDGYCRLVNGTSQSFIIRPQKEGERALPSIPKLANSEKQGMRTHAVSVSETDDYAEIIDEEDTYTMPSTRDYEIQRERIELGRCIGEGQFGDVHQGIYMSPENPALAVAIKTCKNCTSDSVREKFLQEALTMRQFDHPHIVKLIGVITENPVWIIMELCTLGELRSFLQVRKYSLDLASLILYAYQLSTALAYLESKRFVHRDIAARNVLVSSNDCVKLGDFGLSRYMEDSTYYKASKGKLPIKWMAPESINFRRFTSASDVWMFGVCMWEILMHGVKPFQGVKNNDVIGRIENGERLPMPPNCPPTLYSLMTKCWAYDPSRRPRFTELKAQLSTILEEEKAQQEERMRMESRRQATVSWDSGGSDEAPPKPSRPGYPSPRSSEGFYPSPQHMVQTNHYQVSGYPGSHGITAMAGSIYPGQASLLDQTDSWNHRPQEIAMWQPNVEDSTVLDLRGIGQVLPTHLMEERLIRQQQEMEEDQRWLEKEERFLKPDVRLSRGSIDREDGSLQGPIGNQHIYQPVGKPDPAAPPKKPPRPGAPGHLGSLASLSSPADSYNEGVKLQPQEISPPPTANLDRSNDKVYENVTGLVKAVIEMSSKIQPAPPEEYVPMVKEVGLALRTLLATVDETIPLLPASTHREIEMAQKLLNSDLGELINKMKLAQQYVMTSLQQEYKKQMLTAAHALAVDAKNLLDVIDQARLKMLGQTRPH

[4] = tested on: Fibrinogen (Alexa647-labelled); experiment: Alexa647-fibrinogen binding to printed small molecules – biochemical, small-molecule microarray, 635/667 nm fluorescence, artefact control for SMM control-protein annotation, profiling panel (AID 1131); settings: fibrinogen-A647 binding fluorescence, higher = more signal;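 also: z-score merges 667 nm fluorescence with per-spot signal-to-noise over triplicate slides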
[5] = biological target: Follistatin (Homo sapiens) (UniProt P19883); experiment: FST protein binding to printed compounds – biochemical, small-molecule microarray, 635/667 nm fluorescence, primary screen (AID 1132); settings: 635 nm fluorescence, higher = more signal
Chain of Follistatin (Homo sapiens) (P19883 whole entry, looked up): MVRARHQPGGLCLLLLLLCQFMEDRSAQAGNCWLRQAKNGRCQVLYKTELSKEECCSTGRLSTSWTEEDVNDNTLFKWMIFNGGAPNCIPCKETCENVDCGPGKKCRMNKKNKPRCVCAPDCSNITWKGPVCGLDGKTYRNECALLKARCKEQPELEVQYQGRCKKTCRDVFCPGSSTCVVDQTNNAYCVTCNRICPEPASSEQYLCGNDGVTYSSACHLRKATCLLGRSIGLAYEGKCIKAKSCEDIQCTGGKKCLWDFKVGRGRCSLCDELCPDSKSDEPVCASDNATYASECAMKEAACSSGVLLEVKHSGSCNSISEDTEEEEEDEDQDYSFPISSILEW

[6] = biological target: Fibroblast growth factor 2 (Homo sapiens) (UniProt P09038); experiment: basic fibroblast growth factor binding to printed compounds – biochemical, small-molecule microarray, 635/667 nm fluorescence, primary screen (AID 1133); settings: FGF2, fluorescence 635/667, higher = more signal
Chain of Fibroblast growth factor 2 (Homo sapiens) (P09038 whole entry, looked up): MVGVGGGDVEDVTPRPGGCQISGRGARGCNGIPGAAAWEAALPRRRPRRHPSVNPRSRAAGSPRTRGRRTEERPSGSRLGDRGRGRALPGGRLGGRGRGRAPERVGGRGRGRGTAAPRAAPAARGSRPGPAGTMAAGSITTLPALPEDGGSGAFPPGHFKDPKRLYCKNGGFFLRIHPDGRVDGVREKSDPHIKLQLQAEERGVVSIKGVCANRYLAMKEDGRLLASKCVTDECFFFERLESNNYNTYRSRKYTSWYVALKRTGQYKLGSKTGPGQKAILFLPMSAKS

[7] = JC-1 mitochondrial potential readout, lung cancer cells – cell-based, A549, JC-1 fluorescence, basal, 24 h, 100 nL, profiling panel (AID 1138); settings: higher = more signal;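 also: A549 lung adenocarcinoma cells under basal conditions with no added stimulus; test concentration not given here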
Lefty1 = Lefty1 protein binding to printed compounds – biochemical, small-molecule microarray, 635/667 nm fluorescence, primary screen (AID 1139); settings: fluorescence 635/667, higher = more signal
[8] = tested on: wheat germ agglutinin (Triticum aestivum), Alexa647-labelled; experiment: Alexa647-WGA lectin binding to printed small molecules – biochemical, small-molecule microarray, 635/667 nm fluorescence, artefact control for SMM control-protein annotation, profiling panel (AID 1140); settings: WGA-A647 binding, 635 nm fluorescence, higher = more signal;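 also: score merges 667 nm feature emission with signal to noise over triplicate slides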
[9] = biological target: Luciferin 4-monooxygenase (Photinus pyralis) (UniProt P08659); experiment: inhibition of purified Photinus pyralis luciferase – biochemical, luminescence, purified enzyme, 2006 set, primary screen (AID 1141); settings: purified firefly luciferase, SteadyGlo luminescence, 30 min; higher = more signal, called active from +8 up or from −8 down;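 also: cell-free assay with purified firefly luciferase at 100 ng per well in PBS; test concentration not given here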
Chain of Luciferin 4-monooxygenase (Photinus pyralis) (P08659 whole entry, looked up): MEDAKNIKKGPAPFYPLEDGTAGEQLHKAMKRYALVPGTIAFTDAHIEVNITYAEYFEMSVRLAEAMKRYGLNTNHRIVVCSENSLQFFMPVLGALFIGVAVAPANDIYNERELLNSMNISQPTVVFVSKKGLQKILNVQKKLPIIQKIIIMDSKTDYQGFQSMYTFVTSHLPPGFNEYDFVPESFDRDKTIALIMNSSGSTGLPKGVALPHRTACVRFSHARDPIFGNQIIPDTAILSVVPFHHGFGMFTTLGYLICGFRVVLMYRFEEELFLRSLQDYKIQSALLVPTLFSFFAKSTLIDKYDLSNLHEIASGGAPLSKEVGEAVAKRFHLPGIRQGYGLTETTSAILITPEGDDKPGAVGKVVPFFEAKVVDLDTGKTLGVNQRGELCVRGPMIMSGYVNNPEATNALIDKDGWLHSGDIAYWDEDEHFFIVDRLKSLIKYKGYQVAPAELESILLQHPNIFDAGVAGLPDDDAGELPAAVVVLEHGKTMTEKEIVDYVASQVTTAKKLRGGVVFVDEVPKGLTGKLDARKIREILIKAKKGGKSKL

[10] = tested on: Wnt5a (protein binding on small-molecule microarray); experiment: small molecules binding Wnt5a protein – biophysical, small-molecule microarray, 635/667 nm fluorescence, primary screen (AID 1142); settings: 635 nm fluorescence, higher = more signal;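 also: fluorescence read at 667 nm with signal to noise per printed feature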
[11] = ATP-based viability of Huh7 replicon cells – cell-based, CellTiter-Glo luminescence, basal, 48 h, cytotoxicity control for HCV replication inhibitor project, primary screen (AID 1143); settings: higher = more signal, called active from +8 up or from −8 down;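 also: Huh7 hepatoma cells carrying a hepatitis C replication reporter with no stimulus; test concentration not given here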
[12] = Pseudomonas biofilm growth suppression – PAO1 strain, BacTiter-Glo luminescence, LB-PBS, primary screen (AID 1144); settings: P. aeruginosa PAO1 biofilm, 12 h, higher = more signal
[13] = basal CRE-LacZ reporter activity in PC12 – cell-based, unstimulated, primary screen (AID 1145); settings: no forskolin, luminescence, 4.5 h, higher = more signal, called active from +8 up or from −8 down
[14] = forskolin-driven CRE-LacZ activity in PC12 – cell-based, CRE-LacZ reporter, forskolin-stimulated, primary screen (AID 1146); settings: luminescence, 4.5 h, higher = more signal, called active from +8 up or from −8 down;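 also: PC12 cells with 6xCRE LacZ reporter stimulated by forskolin 10 µM; beta-galactosidase reporter signal reflecting CREB driven transcription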
[15] = biological target: Streptavidin (Streptomyces avidinii) (UniProt P22629); experiment: compounds binding control protein streptavidin – biophysical, small-molecule microarray, 635/667 nm fluorescence, artefact control for SMM compound annotation, primary screen (AID 1147); settings: higher = more signal;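 also: signal reflects streptavidin binding to arrayed compounds as a control protein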
Chain of Streptavidin (Streptomyces avidinii) (P22629 whole entry, looked up): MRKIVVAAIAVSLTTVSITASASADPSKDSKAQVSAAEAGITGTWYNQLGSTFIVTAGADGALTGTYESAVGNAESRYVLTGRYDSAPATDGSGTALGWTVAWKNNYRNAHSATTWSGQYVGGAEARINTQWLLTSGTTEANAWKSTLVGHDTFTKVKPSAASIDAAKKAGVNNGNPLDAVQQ

[16] = probe aInhba binding on compound microarray – biochemical, small-molecule microarray, 635/667 nm fluorescence, primary screen (AID 1148); settings: higher = more signal;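 also: score merges 667nm spot fluorescence with signal-to-noise for antibody binding to printed compounds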
Torsin-1A (Homo sapiens) [17] = biological target: Torsin-1A (Homo sapiens) (UniProt O14656); experiment: TOR1A wild-type binding on microarray – cell lysate, small-molecule microarray, lysate, 635/667 nm, primary screen (AID 1149); settings: COS7 hTOR1A-WT lysate, 635 nm fluorescence, higher = more signal
Chain of Torsin-1A (Homo sapiens) (O14656 whole entry, looked up): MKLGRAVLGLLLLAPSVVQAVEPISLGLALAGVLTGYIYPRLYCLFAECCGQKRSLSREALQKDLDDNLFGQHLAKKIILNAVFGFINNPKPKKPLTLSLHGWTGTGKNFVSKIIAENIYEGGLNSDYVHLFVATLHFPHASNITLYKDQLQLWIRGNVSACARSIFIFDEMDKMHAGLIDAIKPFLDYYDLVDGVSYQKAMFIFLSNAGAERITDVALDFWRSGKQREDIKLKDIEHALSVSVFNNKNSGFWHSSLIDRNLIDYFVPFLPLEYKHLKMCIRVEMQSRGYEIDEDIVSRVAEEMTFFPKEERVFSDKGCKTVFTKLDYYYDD

Torsin-1A (Homo sapiens) [18] = biological target: Torsin-1A (Homo sapiens) (UniProt O14656); experiment: torsin A mutant lysate binding on microarrays – cell lysate, small-molecule microarray, COS7 lysate, 635/667 nm fluorescence, primary screen (AID 1150); settings: COS7 hTOR1A mutant lysate, 635 nm fluorescence, higher = more signal;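 also: score pools 667 nm emission and signal to noise measuring lysate protein binding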
[19] = tested on: Sonic hedgehog protein (Shh); experiment: Sonic hedgehog microarray binding compounds – biochemical, small-molecule microarray, 635/667 nm fluorescence, primary screen (AID 1151); settings: 635 nm fluorescence, higher = more signal;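 also: Shh protein binding to compounds spotted on small-molecule microarray slides; score combines spot fluorescence intensity with signal-to-noise across triplicate slides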

| Structure (SMILES) | composite z-score [1] | composite z-score [2] | composite z-score [3] | composite z-score [4] | composite z-score [5] | composite z-score [6] | z-score [7] | composite z-score (Lefty1) | composite z-score [8] | z-score [9] | composite z-score [10] | z-score [11] | z-score [12] | z-score [13] | z-score [14] | composite z-score [15] | composite z-score [16] | composite z-score (Torsin-1A (Homo sapiens) [17]) | composite z-score (Torsin-1A (Homo sapiens) [18]) | composite z-score [19] |
| --- | --- | --- | --- | --- | --- | --- | --- | --- | --- | --- | --- | --- | --- | --- | --- | --- | --- | --- | --- | --- |
| C=C[C@H](CO)NS(=O)(=O)c1ccc(Br)cc1 | 0.461 | 0.446 | 0.179 | 0.28 | 1.06 | 0.464 | 1.19 | 0.28 | 0.279 | -0.877 (inactive) | -0.269 | 0.116 (inactive) | 0.564 (inactive) | 0.643 (inactive) | 1.79 (inactive) | 0.257 | -0.159 | 0.0757 | -0.0632 | 0.156 |
| CC(C)N1C(=O)C[C@@](C(=O)NCC(F)(F)F)(c2ccc([N+](=O)[O-])cc2)[C@H]1c1ccc(CO)cc1 | -0.203 | 0.38 | 0.611 | 0.0938 | 0.409 | -0.432 | -0.279 | 0.343 | 0.351 | 1.58 (inactive) | -0.492 | -4.06 (inactive) | -1.76 (inactive) | -0.761 (inactive) | -1.24 (inactive) | 0.14 | -0.128 | 0.894 | 0.0412 | 1.24 |
| COc1ccccc1CN1C(=O)c2ccccc2[C@@H](C(=O)NC2CC2)[C@@H]1c1ccc(CO)cc1 | 2.77 | 1.23 | 0.344 | 0.725 | 1.42 | 1.66 | 1.76 | 1.5 | 0.85 | -0.659 (inactive) | 0.845 | -0.132 (inactive) | 0.217 (inactive) | -0.709 (inactive) | -1.03 (inactive) | 0.53 | 0.297 | 0.848 | 0.385 | 1.8 |
| CC(C)C[C@@H]1NC(=O)[C@@H]2C[C@H](C(=O)O)[C@H](c3cccc(OCCO)c3)N2C1=O | 2.29 | -0.312 | -0.176 | -0.0031 | 0.495 | 0.89 | -0.0906 | -0.375 | 0.275 | -0.291 (inactive) | 0.64 | -1.07 (inactive) | 0.133 (inactive) | 0.826 (inactive) | 1.41 (inactive) | -0.811 | -0.209 | 0.198 | 1.09 | 0.188 |
| COCCOC(=O)N1C(=O)[C@@]2(c3cc(C#Cc4ccc(OC)cc4)ccc31)[C@H](c1ccc(OCCO)cc1)N1[C@H](c3ccccc3)[C@H](c3ccccc3)OC(=O)[C@H]1[C@@H]2C(=O)N1CCN(c2ncccn2)CC1 | 0.343 | 1.15 | 0.424 | -0.51 | 1.21 | 1.43 | -0.918 | 1.28 | -0.0073 | -0.618 (inactive) | 0.377 | -0.438 (inactive) | -0.112 (inactive) | 0.0695 (inactive) | 0.559 (inactive) | 0.165 | 0.0464 | 0.846 | 0.775 | 1.69 |
| COC(=O)[C@@]1(Cc2ccc(OC)cc2)[C@H]2c3cc(C(=O)N(C)C)n(C)c3C[C@H]2CN1C(=O)c1ccccc1 | 0.392 | 1.27 | 0.698 | 0.97 | 1.22 | 0.0022 | 1.05 | 0.146 | 1.11 | 1.82 (inactive) | 0.485 | -3.59 (inactive) | 0.584 (inactive) | 0.0041 (inactive) | 0.0225 (inactive) | 1.77 | 0.706 | -0.0231 | 0.777 | 0.418 |
| CCCCC(CC)C(O)C1C=CC2C(=O)N(Cc3ccccc3)C(=O)C2N1n1cnnc1 (stereo not given) | 0.544 | 0.541 | 1.57 | 0.107 | 0.539 | -0.504 | -0.423 | 0.0981 | 0.616 | 0.758 (inactive) | -0.205 | -0.114 (inactive) | 0.999 (inactive) | 0.127 (inactive) | 0.408 (inactive) | 0.124 | -0.166 | 0.17 | 0.606 | -0.405 |
| C=CCOC(=O)[C@H]1[C@@H]2C(=O)O[C@@H](c3ccccc3)[C@@H](c3ccccc3)N2[C@@H](c2ccc(OCCOC(=O)[C@@H]3C[C@@H]4C(=O)N[C@@H](CCCCNC(C)=O)C(=O)N4[C@@H]3c3ccc(O)cc3)cc2)[C@]12C(=O)Nc1ccccc12 | 3.17 | 1.22 | 1.14 | 0.76 | 1.25 | 1.49 | -1.55 | 1.23 | 0.8 | -0.907 (inactive) | 0.39 | -0.0424 (inactive) | -0.122 (inactive) | -0.126 (inactive) | -0.464 (inactive) | -0.0038 | 0.095 | 0.665 | 0.505 | 2.05 |
| COc1cccc(-c2cccc(=O)o2)c1 | 0.0707 | -0.0477 | -0.0753 | -0.51 | 0.302 | 0.0278 | -0.376 | -0.198 | 0.143 | -0.0346 (inactive) | 0.595 | 0.064 (inactive) | 0.77 (inactive) | -0.228 (inactive) | -0.977 (inactive) | 0.438 | 0.177 | 0.0114 | 0.698 | -0.207 |
| C[C@@]1([C@@H](NC(=O)c2ccc(-c3ccccc3)cc2)c2ccc(Cl)cc2)C[C@H]1C1CCCCC1 | 2.1 | 1.15 | 0.473 | 0.869 | 0.663 | -0.246 | 0.532 | 0.112 | 0.695 | 0.321 (inactive) | 0.271 | -1.18 (inactive) | -0.123 (inactive) | 0.972 (inactive) | 0.829 (inactive) | 1.35 | 0.289 | 0.564 | 0.0484 | -0.106 |
